Measurements as given in PubChem BioAssay (NCATS).
Results filed as inconclusive are left out. Calls of active or inactive are those of the source. Calls follow the shape of the dose curve; as a rule, active = well fitted curve in the direction sought with a large enough effect; inconclusive = small, poorly fitted or top-dose-only effect, or another doubt; inactive = no such curve, though single readings can be large; an effect the other way counts as inactive or inconclusive. Where a SMILES comes first, the peptide text is derived from it. [ ]: non-standard residue; d: D form. ξ: configuration not given here. ξTyr(βOH) = NC(C(=O)O)C(O)c1ccc(O)cc1

Experiments:
CRL-7250 = normal cell line; assay: Cytotoxic Profiling of Annotated Libraries Using Quantitative High-Throughput Screening (AID 1296008); settings: Five cell lines viability, CellTiter-Glo ATP luminescence, 48-72 h; max response: hits give low values; also: nearly all actives have a fitted effect of over 60% in size; as to max response: % is scaled to controls: 0 for no effect and ±100 for the full control effect
Outline: (§1)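 Cytotoxicity was measured as CellTiter-Glo ATP luminescence, read after 10 min at room temperature. Compound treatment of the cells lasted 48 or 72 hr at 37 degrees Celsius in a qHTS format.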

HEK293 = assay: as above; settings: Five cell lines viability, CellTiter-Glo ATP luminescence, 48-72 h; max response: hits give low values
Outline: as §1

HaCat [1] = assay: as above; settings: Five cell lines viability, CellTiter-Glo ATP luminescence, 48-72 h; max response: hits give low values
Outline: as §1

KB-3-1 = assay: as above; settings: Five cell lines viability, CellTiter-Glo ATP luminescence, 48-72 h; max response: hits give low values
Outline: as §1

NIH3T3 [2] = assay: as above; settings: Five cell lines viability, CellTiter-Glo ATP luminescence, 48-72 h; max response: hits give low values
Outline: as §1

HACAT [3] = assay: qHTS assay to identify novel small-molecules to repurpose for Merkel cell carcinoma treatment (AID 1296009); settings: MCC and control cell lines, CellTiter-Glo viability, 72 h; at 44.8 µM (top of the series) unless noted; also: nearly all actives have a fitted effect of over 60% in size
Outline: (§2)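 After compound transfer in DMSO, plates were kept 72 hr at 37 degree celsius. Luminescent ATP signal from CellTiter-Glo served as viability measure, normalized against DMSO and no-cell controls.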

NIH3T3 [4] = assay: as above; settings: MCC and control cell lines, CellTiter-Glo viability, 72 h; at 44.8 µM (top of the series) unless noted
Outline: as §2

C33A = assay: Primary qHTS to identify gynecologic anti-cancer compounds using libraries of approved drugs and bioactive compounds (AID 1345084); settings: Gynecologic cancer cell panel viability, ATPlite luminescence, 48 h; series mostly up to 57.5 µM; also: % is scaled to controls: 0 for no effect and ±100 for the full control effect; nearly all actives have a fitted effect of over 55% in size
Outline: (§3)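 Cells, 1,000 per well, were allowed to settle for 16 h at 37 C before compound addition. Five concentrations were tested for 48 h, and viability was read by ATPlite luminescence after 15 min at room temperature.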

CAOV3 = assay: as above; settings: Gynecologic cancer cell panel viability, ATPlite luminescence, 48 h; series mostly up to 57.5 µM
Outline: as §3

CASKI = assay: as above; settings: Gynecologic cancer cell panel viability, ATPlite luminescence, 48 h; series mostly up to 57.5 µM
Outline: as §3

Es-2 = assay: as above; settings: Gynecologic cancer cell panel viability, ATPlite luminescence, 48 h; series mostly up to 57.5 µM
Outline: as §3

HeLa = assay: as above; settings: Gynecologic cancer cell panel viability, ATPlite luminescence, 48 h; series mostly up to 57.5 µM
Outline: as §3

Hek293T = assay: as above; settings: Gynecologic cancer cell panel viability, ATPlite luminescence, 48 h, control line for the selectivity index; series mostly up to 57.5 µM
Outline: as §3

JEG-3 = assay: as above; settings: Gynecologic cancer cell panel viability, ATPlite luminescence, 48 h; series mostly up to 57.5 µM
Outline: as §3

OV90 = assay: as above; settings: Gynecologic cancer cell panel viability, ATPlite luminescence, 48 h; series mostly up to 57.5 µM
Outline: as §3

PA-1 = assay: as above; settings: Gynecologic cancer cell panel viability, ATPlite luminescence, 48 h; series mostly up to 57.5 µM
Outline: as §3

C=C1CC/C=C(/C(=O)O)CCC2C1CC2(C)C (centres undefined)
inactive: max response (CRL-7250) -2.67% | max response (HEK293) -4.76% | outcome (HaCat [1]) | max response (KB-3-1) 4.31% | outcome (NIH3T3 [2]) | outcome (HACAT [3]) | outcome (NIH3T3 [4]) | Potency (C33A) | Potency (CAOV3) | outcome (CASKI) | Potency (Es-2) | Potency (HeLa) | Potency (Hek293T) | Potency (JEG-3) | Potency (OV90) | Potency (PA-1)

CC(C)C1NC(=O)CNC(=O)C2CCCN2C(=O)C(Cc2c[nH]c3ccccc23)NC(=O)CNC(=O)C(C(O)c2ccc(O)cc2)NC(=O)CNC1=O (centres undefined) (cyclo(G[ξTyr(βOH)]GWPGV); configuration not given here)
inactive: max response (CRL-7250) -8.12% | max response (HEK293) 1.2% | outcome (HaCat [1]) | max response (KB-3-1) 2.88% | outcome (NIH3T3 [2]) | outcome (HACAT [3]) inactive [at 17.4 µM] | outcome (NIH3T3 [4]) inactive [at 17.4 µM] | Potency (C33A) | Potency (CAOV3) | outcome (CASKI) | Potency (Es-2) | Potency (HeLa) | Potency (Hek293T) | Potency (JEG-3) | Potency (OV90) | Potency (PA-1)

CC1(C)CC[C@]2(C(=O)O[C@@H]3O[C@H](CO)[C@@H](O)[C@H](O)[C@H]3O)CC[C@]3(C)C(=CCC4[C@@]5(C)CC[C@H](O[C@H]6O[C@H](CO)[C@@H](O)[C@H](O[C@@H]7O[C@H](CO)[C@@H](O)[C@H](O)[C@H]7O)[C@H]6O)C(C)(C)C5CC[C@]43C)[C@@H]2C1 (some centres undefined)
inactive: max response (CRL-7250) -1.95% | max response (HEK293) -4.45% | outcome (HaCat [1]) | max response (KB-3-1) 4.79% | outcome (NIH3T3 [2]) | outcome (HACAT [3]) inactive [at 9.27 µM] | outcome (NIH3T3 [4]) inactive [at 9.27 µM] | activity change, negative = cytotoxicity (C33A) 0.319% [at 11.6 µM] | activity change, negative = cytotoxicity (CAOV3) 1.94% [at 11.6 µM] | activity change, negative = cytotoxicity (CASKI) -7.8% [at 11.6 µM] | activity change, negative = cytotoxicity (Es-2) -1.42% [at 11.6 µM] | activity change, negative = cytotoxicity (HeLa) 11.5% [at 11.6 µM] | activity change, negative = cytotoxicity (Hek293T) 5.32% [at 11.6 µM] | activity change, negative = cytotoxicity (JEG-3) -9.09% [at 11.6 µM] | activity change, negative = cytotoxicity (OV90) -0.2% [at 11.6 µM] | activity change, negative = cytotoxicity (PA-1) 3.09% [at 11.6 µM]

C=CC(C)(O)CC/C=C(\C)C1CC=C(C)C(=O)O1 (centres undefined)
inactive: outcome (CRL-7250) | max response (HEK293) -4.28% | outcome (HaCat [1]) | max response (KB-3-1) 2.69% | outcome (NIH3T3 [2]) | outcome (HACAT [3]) | outcome (NIH3T3 [4]) | Potency (C33A) | Potency (CAOV3) | outcome (CASKI) | Potency (Es-2) | Potency (HeLa) | Potency (Hek293T) | Potency (JEG-3) | Potency (OV90) | Potency (PA-1)

O=C(O)/C=C/c1ccc2occc2c1O[C@@H]1O[C@H](CO)[C@@H](O)[C@H](O)[C@H]1O
inactive: max response (CRL-7250) -6.75% | max response (HEK293) 1.57% | outcome (HaCat [1]) | outcome (KB-3-1) | outcome (NIH3T3 [2]) | outcome (HACAT [3]) | outcome (NIH3T3 [4]) | Potency (C33A) | Potency (CAOV3) | outcome (CASKI) | Potency (Es-2) | Potency (HeLa) | Potency (Hek293T) | Potency (JEG-3) | Potency (OV90) | Potency (PA-1)

C=C1CC[C@@H]2C(C)(C)CCC[C@@]2(C)[C@@H]1CC/C(=C/C(=O)OC)COC(C)=O
inactive: max response (CRL-7250) -1.64% | max response (HEK293) -16.3% | outcome (HaCat [1]) | max response (KB-3-1) -9.17% | outcome (NIH3T3 [2]) | outcome (HACAT [3]) | outcome (NIH3T3 [4]) | Potency (C33A) | Potency (CAOV3) | outcome (CASKI) | Potency (Es-2) | Potency (HeLa) | Potency (Hek293T) | Potency (JEG-3) | Potency (OV90) | Potency (PA-1)

CC1(C)O[C@H]2CC(=O)OC[C@@]23C1=C(O)C(=O)[C@]1(C)C3CC[C@@]2(C)[C@H](c3ccoc3)OC(=O)[C@H]3O[C@]321 (some centres undefined)
inactive: outcome (CRL-7250) | max response (HEK293) 1.52% | outcome (HaCat [1]) | outcome (KB-3-1) | outcome (NIH3T3 [2]) | outcome (HACAT [3]) inactive [at 17.4 µM] | outcome (NIH3T3 [4]) inactive [at 17.4 µM] | Potency (C33A) | Potency (CAOV3) | outcome (CASKI) | Potency (Es-2) | Potency (HeLa) | Potency (Hek293T) | Potency (JEG-3) | Potency (OV90) | Potency (PA-1)

CC(=O)N[C@H]1[C@H](O[C@H]2CC[C@]3(C)C4CC=C5[C@@H]6CC(C)(C)CC[C@]6(C(=O)O)[C@H](O)C[C@@]5(C)[C@]4(C)CC[C@H]3C2(C)C)O[C@H](CO)[C@@H](O)[C@@H]1O (some centres undefined)
inactive: max response (CRL-7250) -7.8% | max response (HEK293) -6.92% | outcome (HaCat [1]) | max response (KB-3-1) -6.34% | outcome (NIH3T3 [2]) | outcome (HACAT [3]) inactive [at 17.4 µM] | outcome (NIH3T3 [4]) inactive [at 17.4 µM] | Potency (C33A) | Potency (CAOV3) | outcome (CASKI) | Potency (Es-2) | Potency (HeLa) | Potency (Hek293T) | Potency (JEG-3) | Potency (OV90) | Potency (PA-1)

CC(C)Oc1ccc(-c2nc(-c3cccc4c3CCC4NCCC(=O)O)no2)cc1C#N (centres undefined)
inactive: max response (CRL-7250) 0.795% | max response (HEK293) -10.1% | outcome (HaCat [1]) | max response (KB-3-1) 8.29% | outcome (NIH3T3 [2]) | outcome (HACAT [3]) | outcome (NIH3T3 [4]) | Potency (C33A) | Potency (CAOV3) | outcome (CASKI) | Potency (Es-2) | Potency (HeLa) | Potency (Hek293T) | Potency (JEG-3) | Potency (OV90) | Potency (PA-1)
